In publication PMC4336329 (PLoS ONE, 2015):
Among all 310,000 compounds or so, about 14,000 (4.5%) showed an effect of 50% or more. The effect is printed as a negative number. For the sample, strong results were picked, then their nearest neighbours and some compounds at random.

The molecules below were run against human ether-à-go-go-related gene (hERG) potassium channel (human, UniProt Q12809) (assay: primary screen, population patch clamp on CHO cells stably expressing hERG; higher = less effect of the substance).
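Note: peak tail current of the secondary pulse compared with the same well before compound.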

Sequence of human ether-à-go-go-related gene (hERG) potassium channel (Q12809 whole entry, looked up): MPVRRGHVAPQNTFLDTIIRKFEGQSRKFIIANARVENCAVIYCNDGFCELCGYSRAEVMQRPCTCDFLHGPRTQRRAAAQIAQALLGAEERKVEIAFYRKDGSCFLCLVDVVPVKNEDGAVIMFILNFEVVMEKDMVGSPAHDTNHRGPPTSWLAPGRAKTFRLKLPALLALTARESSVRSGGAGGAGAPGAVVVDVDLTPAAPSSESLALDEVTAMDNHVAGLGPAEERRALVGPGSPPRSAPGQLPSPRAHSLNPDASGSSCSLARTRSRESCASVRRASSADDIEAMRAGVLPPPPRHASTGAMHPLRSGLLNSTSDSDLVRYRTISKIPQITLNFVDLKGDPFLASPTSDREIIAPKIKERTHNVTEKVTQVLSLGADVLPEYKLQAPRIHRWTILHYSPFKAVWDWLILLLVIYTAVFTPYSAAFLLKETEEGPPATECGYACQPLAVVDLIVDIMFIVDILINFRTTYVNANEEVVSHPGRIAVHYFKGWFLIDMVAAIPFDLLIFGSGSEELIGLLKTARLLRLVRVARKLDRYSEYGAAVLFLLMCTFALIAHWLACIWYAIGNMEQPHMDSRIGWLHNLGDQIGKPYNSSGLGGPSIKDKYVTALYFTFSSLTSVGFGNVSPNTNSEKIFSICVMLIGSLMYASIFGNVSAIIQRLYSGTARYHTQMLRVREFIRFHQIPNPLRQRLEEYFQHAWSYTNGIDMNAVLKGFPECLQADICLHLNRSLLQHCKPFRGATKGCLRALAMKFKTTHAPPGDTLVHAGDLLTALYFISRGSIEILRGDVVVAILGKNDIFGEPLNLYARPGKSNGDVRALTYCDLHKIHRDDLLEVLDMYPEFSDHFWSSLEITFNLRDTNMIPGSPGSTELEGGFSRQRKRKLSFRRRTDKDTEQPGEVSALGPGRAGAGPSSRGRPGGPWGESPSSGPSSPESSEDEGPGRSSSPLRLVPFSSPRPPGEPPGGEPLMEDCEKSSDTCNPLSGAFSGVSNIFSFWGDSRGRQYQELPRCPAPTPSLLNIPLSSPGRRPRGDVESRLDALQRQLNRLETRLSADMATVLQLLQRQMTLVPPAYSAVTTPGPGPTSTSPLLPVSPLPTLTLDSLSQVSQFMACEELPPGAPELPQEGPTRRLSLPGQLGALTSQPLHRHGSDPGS

Row | SMILES | hERG current change (%, negative = inhibition) at 10uM
1 | CCc1ccc(-c2cc(C)no2)cc1S(=O)(=O)N1CCN(C(=O)c2ccco2)CC1 | -59.6%
2 | COc1ccc(C)cc1-n1nnnc1SCc1csc(C)n1 | -16.2%
3 | COC(=O)CSc1nnc(SCc2ccc(Cl)cc2)s1 | -0.477%
4 | CCOC(=O)N1CCC(NC(=O)CC2C(=O)NCCN2Cc2ccccc2)CC1 (centres unmarked) | -1.48%
5 | O=C(c1ccc(F)cc1)N1CCN(S(=O)(=O)c2ccc(Br)cc2)CC1 | -5.63%
6 | Cc1cccc(S(=O)(=O)NNC(=O)c2cc(-c3ccc(F)cc3)nc3ccccc23)c1 | 28.5%
7 | C/C(=N\O)C1(C)N(O)C(C)(C)C(c2ccco2)=[N+]1[O-] (centres unmarked) | 22.2%
8 | CCCC(c1nnnn1CCc1ccccc1)N1CCN(C2CCCC2)CC1 (centres unmarked) | -48.9%
9 | CCCCCCCNC(=O)CN1C(=O)CSc2ccc(S(=O)(=O)N3CCOCC3)cc21 | -17.7%
10 | O=C(C1CCN(S(=O)(=O)N2CCOCC2)CC1)N1CCOCC1 | -6.69%
11 | CC(OC(=O)c1ccc2c(c1)C(=O)N(Cc1ccncc1)C2=O)C(=O)Nc1cccc(Cl)c1Cl (centres unmarked) | -11.1%
12 | CC(Sc1nncn1-c1ccccc1)C(=O)Nc1cccc([N+](=O)[O-])c1 (centres unmarked) | -17.2%
13 | CC(C)CC1c2[nH]c3ccccc3c2CCN1C(=O)CCC(=O)N(C)C (centres unmarked) | 3.88%
14 | CN1CCN(c2oc(/C=C/c3ccccc3)nc2C#N)CC1 | -53.7%
15 | Cn1c(SCc2ccccc2Cl)nc(C(F)(F)F)cc1=O | 1.65%
16 | O=C(NC1CC(=O)N(c2ccc(F)cc2)C1)N1CCN(C(=O)c2ccco2)CC1 (centres unmarked) | -63%
17 | CC1CCN(CCNC(=S)Nc2ccc(Cl)cc2)CC1 | -65.7%
18 | COc1ccc(CCN(C)Cc2nc(Cc3ccc(OC)c(OC)c3)no2)cc1OC | 0.332%
19 | COc1ccc(OC)c(NC(=O)COC(=O)Cn2nnc(-c3ccccc3)n2)c1 | 2.66%
20 | COc1ccc(N2Cc3ccccc3C2=O)cc1 | 16.2%
21 | CCOCCCn1c(=NC(=O)c2cccs2)c(C#N)cc2c(=O)n3ccccc3nc21 | -76.9%
22 | COc1ccc(NC(=O)C2=CC(c3ccc(OC)c(OC)c3)=NS(=O)(=O)N2C)cc1 | -4%
23 | CN(c1ccccc1)S(=O)(=O)c1ccc(Cl)c(C(=O)NCC(c2ccco2)N2CCCC2)c1 (centres unmarked) | -50.9%

Row | SMILES | hERG current change (%, negative = inhibition) at 10uM
24 | COc1ccc(C(=O)NC(Nc2ccc(C)cc2)C(Cl)(Cl)Cl)cc1 (centres unmarked) | -0.867%
25 | CC(NC(=O)CSc1nc2ccc(N)cc2s1)c1ccccc1 (centres unmarked) | 32%
26 | COc1ccc(N(CC(=O)Nc2ccc(F)c(F)c2)S(=O)(=O)c2c(C)n[nH]c2C)cc1 | 18.5%
27 | COc1cc(CC(=O)OCC(=O)Nc2ccc3c(c2)OCCO3)cc(OC)c1OC | 26%
28 | Fc1ccc(-c2nnc3ccc(N4CCCC4)nn23)cc1 | 5.51%
29 | COc1cccc(C(=O)Nc2cc(NC(=O)c3cccs3)ccc2C)c1OC | -14%
30 | O=C(NC1CC(=O)N(c2ccccc2)C1)N1CCN(C(=O)c2ccco2)CC1 (centres unmarked) | -5.77%
31 | O=C(Oc1ccc(Cl)cc1)c1ccc(COC(=O)c2cnccn2)cc1 | 14.9%
32 | Cc1c(NC(=O)C(C)OC(=O)c2cccs2)c(=O)n(-c2ccccc2)n1C (centres unmarked) | 3.46%
33 | CCn1c(CSc2ncn[nH]2)nc2cc(C(=O)O)ccc21 | -4.97%
34 | Cc1oc2c(CN3CCCCC3C)c(O)ccc2c(=O)c1-c1ccc(Br)cc1 (centres unmarked) | -50.9%
35 | CN1CC(=O)N(CC(=O)Nc2ccc(SC(F)F)cc2)C1=O | -23.5%
36 | CCOc1ncccc1C(=O)N(CC)CC(=O)NCc1ccc(Cl)cc1 | 1.69%
37 | CC(C)(C)c1nn(-c2ccccc2)c2[nH]c(=O)c(CNc3ccc4c(c3)OCCO4)cc12 | -4.99%
38 | CS(=O)(=O)c1ccc(C(=O)NCC(c2ccco2)N2CCCCC2)cc1 (centres unmarked) | 18%
39 | O=C(c1ccc(S(=O)(=O)Nc2ccc(F)cc2)cc1)N1CCN(C(=O)c2ccco2)CC1 | -29.4%
40 | COc1cccc(-c2nn(Cc3ccccc3)cc2CO)c1 | 8.47%
41 | CCCCOC(=O)c1ccc(NC(=O)C(=O)NCc2ccncc2)cc1 | -8.29%
42 | CN(Cc1ccccc1)C(=O)C1CCN(S(C)(=O)=O)CC1 | 16.1%
43 | CCCOc1ccc(N2C(=O)CC(NCCc3ccc(S(N)(=O)=O)cc3)C2=O)cc1 (centres unmarked) | -5.4%
44 | N=c1c(C(=O)NCc2ccc(F)cc2)cc2c(=O)n3ccccc3nc2n1Cc1ccco1 | -77.8%
45 | CC(=O)Nc1ccccc1-c1nc2cc(C#N)c(C#N)cc2[nH]c1=O | -4.17%
46 | Cc1[nH]n(-c2ccccc2)c(=O)c1C=NCCc1ccccc1 | -12.7%

Row | SMILES | hERG current change (%, negative = inhibition) at 10uM
47 | COc1ccccc1-n1cnnc1SCC(=O)c1cc(C)n(Cc2cccs2)c1C | -27.8%
48 | COc1ccc2cc(CN(CCCN3CCOCC3)Cc3nnnn3C3CCCC3)c(=O)[nH]c2c1 | -59.7%
49 | COc1ccc(OC)c(CN2CCN(C(=O)c3ccco3)CC2)c1.O=C(O)C(=O)O | 0.201%
50 | O=C(CCN1CCCCC1)Nc1ccc(Br)cc1 | -37.9%
51 | Cc1cccc(OCC(=O)NCCCNC(=O)c2ccc(C)nc2)c1 | 17.9%
52 | CCOc1ccc(CN(C)C(=O)c2ccc(NC(=O)CC3SC(N4CCCC4)=NC3=O)cc2)cc1 (centres unmarked) | 7.53%
53 | O=C(NCCc1ccc(Cl)cc1)C1CCN(S(=O)(=O)c2ccc(-n3cnnn3)cc2)CC1 | -69%
54 | COc1ccc(Cl)cc1NC(=O)CN1CCCC1.Cl | 5.1%
55 | CC(NC(=O)c1ccccc1Cl)c1ccc(-n2ccnc2)cc1 (centres unmarked) | -34.2%
56 | Cc1ccc(C)c(N2CCN(CCCNC(=O)Cn3cccc3C(=O)c3ccccc3C)CC2)c1 | -74%
57 | COc1ccc(C(=O)Nc2nc(N)n(-c3ccccc3)n2)cc1 | -11.4%
58 | COc1ccccc1N(CC(O)Cn1ccnc1C)S(=O)(=O)c1ccc(C)cc1.Cl (centres unmarked) | -39.3%
59 | COc1ccc(COC(=O)CCNC(=O)c2ccc(Cl)cc2)cc1 | -32.5%
60 | Cc1noc(C)c1C(=O)N1CCCC(C(=O)c2cccc(C(F)(F)F)c2)C1 (centres unmarked) | -22.6%
61 | CC12CCC(CC1=O)C2(C)C (centres unmarked) | 8.29%
62 | Cn1c(=O)[nH]c(=O)c2c1nc(N(CCO)Cc1ccccc1)n2CCCc1ccccc1 | -64.6%
63 | CCOC(=O)c1[nH]c2ccccc2c1NC(=O)COC | -4.53%
64 | CCOc1cc(C(=S)N2CCCC2)ccc1OC(=O)Cc1ccc(F)cc1 | 7.36%
65 | CCC(O)(CCN1CCCCC1)c1ccccc1 (centres unmarked) | -5.84%
66 | Cc1cccc(OS(=O)(=O)NC(=O)OCC2CCCN3CCCCC23)c1 (centres unmarked) | 15.1%
67 | Cc1cc(C)n(-c2nc(N(C)C)nc(N3CCOCC3)n2)n1 | -6.78%
68 | Cn1c(C(O)c2ccc3c(c2)OCO3)nc2ccccc21 (centres unmarked) | 5.63%
69 | O=C(NCCN1CCCCC1)c1ccc(Oc2cc(Cl)cc(Cl)c2)o1 | -54.8%

Row | SMILES | hERG current change (%, negative = inhibition) at 10uM
70 | O=C(NCc1ccco1)c1ccc2c(=O)n(Cc3ccco3)c(SCC(=O)N3CCCC3)nc2c1 | -76.4%
71 | CCOC(=O)Cc1csc(NC(=O)C(C)c2ccc([N+](=O)[O-])cc2)n1 (centres unmarked) | -55.9%
72 | CSc1ccc(CN2CCN(Cc3ccc([N+](=O)[O-])cc3)CC2)cc1.O=C(O)C(=O)O | -78.1%
73 | CCCCCCCNC(=O)C1(CC2CC(c3ccc(Cl)cc3)=NO2)CCN(C(=O)c2cc(OCC)c(OCC)c(OCC)c2)CC1 (centres unmarked) | 17.6%
74 | CC(=O)Nc1cccc(NC(=O)C(F)(F)F)c1 | 21.2%
75 | COc1cc(CNC(C)c2ccccc2)c(Br)cc1OCC(N)=O (centres unmarked) | -17.2%
76 | CSc1c(CC(=O)Nc2ccccc2Cl)n(Cc2ccccc2)c2ccccc12 | 8.86%
77 | CN=C(Nc1cc(C)nn1-c1ccccc1)c1ccc(F)cc1 | -9.94%
78 | CCOCCCNC(=O)C(c1ccccc1)N(Cc1cccs1)C(=O)c1ccccc1O (centres unmarked) | 14.3%
79 | CCOc1ccc(NC(=O)c2ccccc2CO)cc1 | 16.2%
80 | CCOc1ccccc1CN1CCC(Oc2cccc(C(=O)NCCOC)c2)CC1 | -30.8%
81 | CCOC(=O)c1c(-n2c(C)cc(/C=C3/C(=O)NC(=O)N(CC)C3=O)c2C)sc2c1CCCC2 | 2.36%
82 | CCOc1cc(NC(=S)NCC2CCCO2)c(OCC)cc1NC(=O)C1CC1 (centres unmarked) | 36.2%
83 | O=C(CSc1ccc(-c2ccco2)nn1)Nc1cccc(F)c1 | -55.2%
84 | COC(/C=C/Nc1ccc(Br)cc1)=C(C#N)C#N | -39.3%
85 | Cc1cc(Cl)c(OCCCN2CCCCC2)c(Br)c1.O=C(O)C(=O)O | -68.1%
86 | O=C(NCc1ccco1)c1cnc2ccccn2c1=O | -3.03%
87 | Cc1nn(-c2ccccc2)c2c1C(c1cccc([N+](=O)[O-])c1)N(c1ccccc1)C(=O)N2 (centres unmarked) | 11.1%
88 | O=c1[nH]c2ccc(Br)cc2c(-c2ccccc2)c1N1CCOCC1 | 7.5%
89 | Cc1cc(C)c2cc(C#N)c(NCCOC(=O)c3ccccc3C)nc2c1 | -54.8%
90 | O=C(c1ccc(COc2ccccc2Cl)o1)N1CCCC1 | -23.6%
91 | CC(C)CCNC(=O)C(c1ccncc1)N(C(=O)Cn1nnc(-c2ccc(F)cc2)n1)c1ccccc1F (centres unmarked) | -24.2%
92 | CNC(=O)COC(=O)c1ccccc1NC(=O)c1ccco1 | -52.1%
